Only some compounds are listed: those with a hit (about 0.54% of all), similar ones and a draw of the others.
Vif-A3F inh – Vif-A3F binding inhibition. HeLa A3F-eYFP + Vif (tagged APOBEC3F with the HIV-1 protein that degrades it), YFP fluorescence increase. Potency, µM (top dose mostly 46.1 µM), without a hit: at the top dose activity, negative = active. 390,000 compounds, 0.2% hits; also: potency is read from the fitted curve at half-maximal effect; % of control where 0% means no effect; nearly all actives have a fitted effect of over 65% in size
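HeLa cells stably expressing Vif plus C-terminally eYFP-tagged A3F were seeded, incubated overnight at 37 deg C, dosed with compound, incubated overnight again at 37 deg C. Yellow fluorescence (Ex 488/Em 500-530) reported blocked Vif-mediated A3F-eYFP degradation.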
TRPML1 agonist – agonists of human TRPML1 channel | Q9GZU1 | TRPML1-expressing cells, Ca2+ dye fluorescence, FDSS | activation, % (concentration not given with the values) | 410,000 compounds, 0.12% hits | AID 624414; in the data active = activation above about 50%; inconclusive = mostly about 30% to 49%; also: 0% is about no effect
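Kinetic FDSS Ca2+ read in Tet-induced TRPML1-DL cells (ABD Ca8 dye plus quencher, 45-90 min RT loading): baseline, then compound, then 110 s agonist window; EC80 agonist 54-4 at 4uM final added afterwards for a 110 s antagonist window.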
Vif-A3G inh – inhibitors of Vif-APOBEC3G interaction; Q9HC16; HeLa A3G-eYFP + Vif (tagged APOBEC3G with the HIV-1 protein that degrades it), YFP fluorescence, overnight; Potency, µM (titrated, usually from 46.1 µM), without a hit: at the top dose activity, negative = active, actives largely listed as inhibitors; 410,000 compounds, 0.076% hits; also: potency is read from the fitted curve at half-maximal effect; % is scaled to controls: 0 for no effect and ±100 for the full control effect; nearly all actives have a fitted effect of over 60% in size
Target sequence (Q9HC16 whole entry, looked up): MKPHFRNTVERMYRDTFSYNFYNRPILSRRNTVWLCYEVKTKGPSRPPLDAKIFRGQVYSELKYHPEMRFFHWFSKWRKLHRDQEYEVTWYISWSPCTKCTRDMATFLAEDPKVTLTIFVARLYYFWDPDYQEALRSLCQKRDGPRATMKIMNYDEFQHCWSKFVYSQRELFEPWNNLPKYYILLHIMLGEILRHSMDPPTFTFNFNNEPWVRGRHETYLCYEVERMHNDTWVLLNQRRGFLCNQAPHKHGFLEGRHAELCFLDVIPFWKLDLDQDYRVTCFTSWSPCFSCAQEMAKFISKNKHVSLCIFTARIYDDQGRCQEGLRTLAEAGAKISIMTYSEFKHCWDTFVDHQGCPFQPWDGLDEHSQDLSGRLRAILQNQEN
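HeLa cells stably expressing Vif and C-terminally eYFP-tagged A3G, seeded overnight at 37 deg C, then exposed to compound by pintool overnight at 37 deg C. Rise in yellow fluorescence (Ex 488/Em 500-530, Acumen) marks blocked Vif-driven A3G degradation.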
AT treatment – candidate therapy for ataxia-telangiectasia; F2112 A-T fibroblasts, KAP-1 phosphorylation AlphaLISA; neocarzinostatin DNA damage 30 min before lysis; Potency, µM (titrated, usually from 57.5 µM), inactives show top-dose activation, actives largely listed as activators; 320,000 compounds, 0.19% hits; also: potency is read from the fitted curve at half-maximal effect; % of control where 0% means no effect; nearly all actives have a fitted effect of over 45% in size
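ATM-like activity read as KAP-1 phosphorylation via AlphaLISA donor/acceptor antibody pairs after lysis and 6 hr at 25C. Cells were ATM-null patient fibroblasts (F2112, hTERT), dosed 60 min, then exposed to the DSB inducer NCS for 30 min.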
TRPML1 inh – blocks the human TRPML1 channel. AID 624415. activity change, negative = inhibition, % (no concentration beside the values). 390,000 compounds, 0.02% hits. Q9GZU1. TRPML1-inducible cells, Ca2+ dye fluorescence, FDSS; hits give low values; inhibition of EC80 agonist-evoked calcium signal; in the data active = activity change below about -50%; inconclusive = between about -30% and that limit;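 also: stimulus is agonist 54-4 at its EC80 concentration; % is scaled to controls: 0 for no effect and ±100 for the full control effect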
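Calcium fluorescence in TRPML1-DL cells induced overnight with Tet: a 110 s read after compound pin addition, then a 110 s antagonist read after challenge with 54-4 at 4 uM final (EC80).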
* = called active by the depositor; ? = inconclusive; . = no result given. Unless noted, calls follow the shape of the dose curve; as a rule, active = well fitted curve in the direction sought with a large enough effect; inconclusive = small, poorly fitted or top-dose-only effect, or another doubt; inactive = no such curve, though single readings can be large; an effect the other way counts as inactive or inconclusive.

SMILES	Vif-A3F inh	TRPML1 agonist	Vif-A3G inh	AT treatment	TRPML1 inh
CN1C(=O)Cc2cc(S(=O)(=O)CCC(=O)N3CCN(c4ccc(Cl)cc4)CC3)ccc21	4%	0	3%	.	48
Oc1ccc(NCc2ccc(OCc3ccccc3Cl)cc2)cc1	1%	3	?	.	30
COc1ccc(NC(=S)NC(C)C(c2ccccc2)N2CCOCC2)cc1 (configuration not stated)	5%	2	1%	-13%	20
N#C/C(=C\c1ccccc1[N+](=O)[O-])C(=O)NCc1ccccc1	13µM*	6	-6%	10%	2
COc1cc2nc(CCc3nc4cc(OC)c(OC)cc4[nH]3)[nH]c2cc1OC	.	0	2%	.	.
Cc1ccc(C)c(NC(=O)CCn2nc(C)c3c(C)n(-c4ccccc4)nc3c2=O)c1	-11%	-1	-1%	.	-54*
O=C(NCc1cccnc1)[C@@H]1CC=C[C@@H]2CCN(C3CCCCC3)C(=O)[C@@H]21	.	-1	-4%	.	.
Cc1ccc(-c2nc3ncccc3o2)cc1NC(=O)c1ccc([N+](=O)[O-])o1	22µM*	0	0%	2%	-21
N#C/C(=C/c1ccc(N2CCCCCC2)o1)c1cccc(F)c1	5µM*	2	?	?	-9
O=Cc1sc(Nc2ccccc2)nc1Cl	25µM*	0	?	-4%	4
O=c1c2ccccc2nc(/C=C/c2ccc([N+](=O)[O-])o2)n1CCCO	22µM*	-1	?	4%	-7
Cc1cccc(N(C)S(=O)(=O)c2nnc(NC(=O)C(C)(C)C)s2)c1	1%	4	2%	.	-1
N=c1n(CCN2CCCCC2)c2ccccc2n1CC(=O)c1ccc(Cl)c(Cl)c1	?	0	-22%	35µM*	-2
C(=C\c1c[nH]c2ccccc12)/c1cc[n+](C2CCCCC2)cc1	.	0	-4%	.	.
COCCCNC(=O)Nc1cc(C(=O)NCc2ccc(OC)cc2)ccc1N1CCCC1	3%	1	-4%	.	1
Cc1ccc(CCNC(=O)c2ccc(CSc3nc4ccncc4n3Cc3ccc(F)cc3)cc2)cc1	-17%	1	4%	.	1
Cc1cccc(N2C(=O)c3cccc4cccc(c34)C2=O)c1	8%	.	-3%	13%	.
Cc1ccc(Nc2nc(Cl)c(C=O)s2)cc1Cl	22µM*	1	?	12%	-2
Cn1c(=O)c(N)c2c3c(c(Br)ccc31)C(=O)c1ccccc1-2	?	27	-26%	-14%	-20
COc1ccc(C)cc1-n1c(SCC(=O)NCc2ccco2)nc2c([nH]c3ccccc32)c1=O	5%	0	-5%	.	-8
COc1ccc(C2c3c(n(C)c4ccccc34)C(=O)N2CC(=O)Nc2ccc(C)c(Cl)c2)cc1 (configuration not stated)	5%	0	-1%	.	0
Cc1ccc(NC(=O)CSc2ccccc2NC(=O)c2cccc(Cl)c2)cc1Cl	11µM*	1	-61%	7%	-4
CCOC(=O)Cc1csc(NC(=O)CSc2nnc(C(C)C)n2C)n1	.	5	0%	0.71µM*	22
Cc1ccc(C(C)C)c(OCC(=O)N2CCC(c3nc4ccccc4o3)CC2)c1	1%	5	-5%	.	3
CC(Oc1ccccc1)C(=O)Nc1cccc(-c2cn3cccnc3n2)c1 (configuration not stated)	-1%	0	-10%	.	9
CCOc1cc([N+](=O)[O-])cc2c1C(=O)Nc1ccccc1O2	22µM*	3	?	0%	14
Cc1cc(/C=C2\SC(=S)N(Cc3ccco3)C2=O)c(C)n1-c1cccnc1	11µM*	16	5.6µM*	-7%	6
CCc1cccc(NC(=O)CSc2nc3ccccc3nc2N2CCCCC2)c1	1%	2	7%	.	13
COc1ccc2c(c1)c(N=NC(N)=S)c(O)n2CC(=O)c1ccccc1	3%	1	-1%	0.71µM*	6
Cc1ccc(C2/C(=C(\O)c3c(C)nc4ccccn34)C(=O)C(=O)N2CCN(C)C)o1 (configuration not stated)	11%	0	1%	-4%	-56*

Source: PubChem (National Center for Advancing Translational Sciences (NCATS))
